The text below walks through data of the OligoGym collection.
Also: reference of the scale not given here.

The first assay concerns the target CDH19. The experiment in a line: pooled miR-30 sensor sort-seq; sequence = guide strand. As to conditions: shRNA.
In turn, TAACTTTTGCTCTAATACCGTA gave a sensor-assay potency score (higher = more potent) of -0.771.
Still for that read-out and setting: as for TACTTGTAGTGATTGTACCATT, the figure is -0.931; as for TTGTTCCAGACAACGCTCCTGG, -0.175.

The target of another assay is CDH20. Described as above. The settings on record: shRNA.
On to TGTAGTAGAAATGCTGACCATT, for which the sensor-assay potency score (higher = more potent) is -0.339.
Same read-out and setting: with TAGTATATTTCATCTCTGCATT the figure was -0.967; with TATCATTGACATCTGAGAGGGT, 0.944.
Turning to TTGATTGTGACAGGAACACTTC, the sensor-assay potency score (higher = more potent) is -0.452.
Same read-out and setting: with TAGTATTCTTTGGCTTCTCTGT the figure was -0.859.
Same read-out and setting: as for TTCTTTGGCTTCTCTGTCCATG, the figure is -0.339; as for TTCATCTCTGCATTGATGCCTT, -0.00989.
Same read-out and setting: with TGATGATGAACTCTGACTCGGG the figure was -0.216.
Sequence TTTCTTGCTTTCAAAACTCAGG registered a sensor-assay potency score (higher = more potent) of -0.799.
Same read-out and setting: as for TTGAGTTGTTGGTCACATCTGG, the figure is 0.759; as for TATCTGAATGAAGCTTGCCGAC, -1.28; as for TTGGATAATCACTTCGTAGTAT, 0.305.
